According to the supplement of paper PMC6555819:

tested on: FXR:RXRa (NR concentration 270 nM, RXRa partner concentration 90 nM); test: PBM binding z-score (relative to random genomic background probes); higher = stronger binding; sequences stand for … in GC…GCGATTGACAGCGTAGAATGAAGG
In short: (§1)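 On custom Agilent 4×180K arrays, double-stranded probes with 34-nt variable regions carried direct-repeat seeds, single-nucleotide variants, half-site ablations or random human genomic background. Ligand-free nuclear receptor dimers were applied for 1 h, and binding was read with antibodies against each partner (one per run). Binding z-scores come from regression-normalized fluorescence, with the random background probes as reference.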

Sequence | PBM binding z-score
TTACCAGGGTGAAGGTCGTTGATCCCTCTGTAGA | 1.98
TCATATAGGTAAACTGGTGAAAGTCCGTAAGTTA | 0.534
TCTATTAGTTCATTAGGGCAACCGAAACAGCGGA | 1.12
TCTTGTAGATCAACGGTTAAGAAAGCCGAAGCCT | 0.513
TCTAGTTAGTCAAAGGTCACACACTCGAAATGCG | 5.6
ATCTCTATGTAACCAAGTTCAGTGAATGCCGAAC | 0.239
TGAATGAGGTTATAAGATCACGGAACGTTGCAAA | 1.72
CGTCAAAGTTCGAGGTAACGTAACAGAAAGCAGC | 1.32
CAAACTAGGCCAAAGGTCAAAGTCGAGCCAACCA | 6.1
GCATATAGGTAATAGAAGGTGAAAGTCCGATTGT | 0.555
TCTTGTAGATCAGCAGGTTAAGAAGGCTGGCCAA | 0.433
GCTGCTAGGTCAACTGATCGTCAGCTAAAGCTCG | 4.12
TTACCAAGGGGAAGGTCGTTGATCCCTCTGTAGA | 0.907
CTCGAAAGGTTGGTTGAGGTGAGTATACGGATAA | 1.15
TCTTGTAGATAAATAGAGGTTAAGAAAGTGCGCT | 1.41
GCTCGGAGGATAAGGTCAGAGCTTTGTCCGTAGA | 2.22
TCATATCGGTAAAGGTGAAAGTCGAACGATATGA | 0.139
CGTCCAAGGTCAACGGTCAGTGAAGAGATGACGG | 7.38
GCTATTAGTTGATAGGGCAACCGAATGATTCTCG | 0.0649
GATACAGGGTCAAGGCCGGAGTACGCGTATTGAT | 6.13

Sequence | PBM binding z-score
CGAACTAGGTCATTGACACGACAGTGAATAGTAA | 5.16
CCTACTGTGCCAAAGGTCATTGATTCCAATGCTC | 5.48
TCTCGGAGTACACGAAAGGTCAGAGCTCGACATC | 2.31
CCAGACAGGTGAAAGGGAACTCAGTCTGGTACGC | -0.208
ATCTAAAGGTCGTGAGGTGAGTATACAGAAAGGC | 5.84
CCGACTGCGGCAAAGGTTACCATACTCAGTACGA | 0.819
TCTTGTAGCTCAGCAGGTTAAGAAAGCTGGCCAA | -0.369
CCTACTGGGCGAAAGGTCATTGATTCCAATGCTC | 4.47
ATTGAAAGGTCGTGAGGTGAGTATACAGAAAGGC | 5.67
CTAGACAGGTGAGAAGGTAACTCAGCCTCGATTA | -0.0745
AGTCAAAGTTCACTAGGTGACGTAAGATTCAGCT | 5.44
TCTTGTAGATCAAGCAGGTTAAGCAAGCCTGAGT | 0.175
GCTAGCAGGCCATTTGGTTCACTCAATGACGGGC | -0.456
CCTAGCAGGCCAAGCTGGGTCACTCAAGGCTTGA | 1.55
GCAGAGAGGTGAAACGCAGGTAACTCAGGGTGGC | 0.782
TCTTGTAGATTAAGCAGGTTAAGAAAGCCTGAGT | 0.514
CCTGGTAGGTCAATGGTCAGCTAAAGCAGCTCGC | 3.32
GCAGACAGGTGAAACGCACGTAACTCAGGGTGGC | -0.552
TCTAGAAGGCCAGAGGGTCACTCAAGAGGTACGG | 1.32
GGAGACAGGTGAAACGCAGGTAACTCAGGGTGGC | 0.0373

tested on: LXRa:RXRa (NR concentration 270 nM, RXRa partner concentration 90 nM); test: as above
In short: as §1

Sequence | PBM binding z-score
TTACCAGGGTGAAGGTCGTTGATCCCTCTGTAGA | 1.73
TCATATAGGTAAACTGGTGAAAGTCCGTAAGTTA | 0.478
TCTATTAGTTCATTAGGGCAACCGAAACAGCGGA | 1.73
TCTTGTAGATCAACGGTTAAGAAAGCCGAAGCCT | 0.28
TCTAGTTAGTCAAAGGTCACACACTCGAAATGCG | 5.78
ATCTCTATGTAACCAAGTTCAGTGAATGCCGAAC | 0.344
TGAATGAGGTTATAAGATCACGGAACGTTGCAAA | 1.49
CGTCAAAGTTCGAGGTAACGTAACAGAAAGCAGC | 1.25
CAAACTAGGCCAAAGGTCAAAGTCGAGCCAACCA | 5.86
GCATATAGGTAATAGAAGGTGAAAGTCCGATTGT | 1.95
TCTTGTAGATCAGCAGGTTAAGAAGGCTGGCCAA | 0.344
GCTGCTAGGTCAACTGATCGTCAGCTAAAGCTCG | 2.74
TTACCAAGGGGAAGGTCGTTGATCCCTCTGTAGA | 0.734
CTCGAAAGGTTGGTTGAGGTGAGTATACGGATAA | 0.487
TCTTGTAGATAAATAGAGGTTAAGAAAGTGCGCT | 3.4
GCTCGGAGGATAAGGTCAGAGCTTTGTCCGTAGA | 1.66
TCATATCGGTAAAGGTGAAAGTCGAACGATATGA | 1.31
CGTCCAAGGTCAACGGTCAGTGAAGAGATGACGG | 5.09
GCTATTAGTTGATAGGGCAACCGAATGATTCTCG | -0.305
GATACAGGGTCAAGGCCGGAGTACGCGTATTGAT | 4.13

Sequence | PBM binding z-score
CGAACTAGGTCATTGACACGACAGTGAATAGTAA | 3.65
CCTACTGTGCCAAAGGTCATTGATTCCAATGCTC | 5.82
TCTCGGAGTACACGAAAGGTCAGAGCTCGACATC | 3.69
CCAGACAGGTGAAAGGGAACTCAGTCTGGTACGC | -0.0389
ATCTAAAGGTCGTGAGGTGAGTATACAGAAAGGC | 5.04
CCGACTGCGGCAAAGGTTACCATACTCAGTACGA | 1.26
TCTTGTAGCTCAGCAGGTTAAGAAAGCTGGCCAA | -0.138
CCTACTGGGCGAAAGGTCATTGATTCCAATGCTC | 4.72
ATTGAAAGGTCGTGAGGTGAGTATACAGAAAGGC | 4.67
CTAGACAGGTGAGAAGGTAACTCAGCCTCGATTA | -0.0361
AGTCAAAGTTCACTAGGTGACGTAAGATTCAGCT | 5.36
TCTTGTAGATCAAGCAGGTTAAGCAAGCCTGAGT | 0.151
GCTAGCAGGCCATTTGGTTCACTCAATGACGGGC | -0.57
CCTAGCAGGCCAAGCTGGGTCACTCAAGGCTTGA | 0.966
GCAGAGAGGTGAAACGCAGGTAACTCAGGGTGGC | 1.12
TCTTGTAGATTAAGCAGGTTAAGAAAGCCTGAGT | 0.349
CCTGGTAGGTCAATGGTCAGCTAAAGCAGCTCGC | 2.64
GCAGACAGGTGAAACGCACGTAACTCAGGGTGGC | -0.392
TCTAGAAGGCCAGAGGGTCACTCAAGAGGTACGG | 1.11
GGAGACAGGTGAAACGCAGGTAACTCAGGGTGGC | 0.224
